Data reported in PubChem BioAssay AID1445 (SRMLSC, 2008).
Screen size: about 220,000 compounds; about 910 (0.41%) were called active. This is one part of a sample in which actives are shown more often than they occur.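 Rule for the calls: active = primary inhibition above the hit cutoff, then over 50% inhibition at one or more dose response concentrations (cut at about 23% in these data, passing the limit was not always enough); inconclusive = conflicting primary data, or primary hits not chosen for dose response; inactive = low primary inhibition, or under 50% at every dose.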 Potency and affinity values are given separately.

Target: Aminopeptidase N (Plasmodium falciparum (isolate 3D7)) (UniProt O96935)
Sequence (O96935 whole entry, looked up): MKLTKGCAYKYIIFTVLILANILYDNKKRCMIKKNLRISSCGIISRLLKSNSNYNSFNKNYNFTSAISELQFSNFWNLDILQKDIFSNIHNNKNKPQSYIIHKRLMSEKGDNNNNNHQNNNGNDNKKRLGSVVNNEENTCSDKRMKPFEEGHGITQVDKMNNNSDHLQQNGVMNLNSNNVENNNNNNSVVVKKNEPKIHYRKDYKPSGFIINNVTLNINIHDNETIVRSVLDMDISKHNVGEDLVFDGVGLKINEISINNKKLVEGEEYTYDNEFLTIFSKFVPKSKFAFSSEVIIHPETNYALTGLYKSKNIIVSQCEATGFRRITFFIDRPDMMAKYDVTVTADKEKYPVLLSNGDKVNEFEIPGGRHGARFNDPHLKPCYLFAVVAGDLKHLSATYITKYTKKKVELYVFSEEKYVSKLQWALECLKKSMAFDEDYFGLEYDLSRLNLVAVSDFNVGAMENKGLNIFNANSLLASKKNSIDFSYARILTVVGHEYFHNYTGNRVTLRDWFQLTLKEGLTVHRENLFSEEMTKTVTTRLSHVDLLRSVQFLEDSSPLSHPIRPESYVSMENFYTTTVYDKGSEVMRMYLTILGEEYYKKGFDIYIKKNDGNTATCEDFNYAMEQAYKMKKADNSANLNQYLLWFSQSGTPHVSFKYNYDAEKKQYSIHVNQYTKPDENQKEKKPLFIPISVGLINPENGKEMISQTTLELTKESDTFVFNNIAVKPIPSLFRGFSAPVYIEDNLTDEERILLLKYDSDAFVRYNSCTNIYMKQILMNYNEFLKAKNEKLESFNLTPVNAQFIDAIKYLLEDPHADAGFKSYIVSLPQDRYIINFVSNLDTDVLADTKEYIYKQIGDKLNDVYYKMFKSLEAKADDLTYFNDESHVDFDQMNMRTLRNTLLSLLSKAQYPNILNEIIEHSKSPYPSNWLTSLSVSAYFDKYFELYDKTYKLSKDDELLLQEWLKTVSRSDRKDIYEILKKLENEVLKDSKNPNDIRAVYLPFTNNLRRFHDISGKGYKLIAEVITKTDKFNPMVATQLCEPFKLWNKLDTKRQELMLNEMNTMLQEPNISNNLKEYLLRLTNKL
Experiment: P. falciparum M1AAP inhibitors, biochemical, fluorogenic H-Leu-NHMec substrate, 1536-well (AID 1445);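 note: plate controls were DMSO full reaction for no effect and no enzyme background for full effect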
Settings: recombinant M1AAP, H-Leu-NHMec fluorogenic kinetic assay; at 30 µM, hits give high values unless noted

inhibition, inactive:
CCN1C(=O)S/C(=C/c2c(OCc3ccc(C(=O)O)cc3)ccc3ccccc23)C1=O 9.62%, O=C(Nc1nc2ccccc2[nH]1)C1CC(=O)N(c2ccc3c(c2)OCCO3)C1 (stereo not drawn) -0.34%, O=C(c1ccc(F)cc1)N(NC(=O)C(O)(c1ccccc1)c1ccccc1)c1ccccc1 0.71%, N#CCCN(CCC#N)C(=O)c1ccc(Cl)cc1 0.66%, Cc1ccccc1C(=O)NC1CCN(CC(=O)Nc2ccc3c(c2)OCO3)CC1 10.9%, CCOC(=O)N1CCN(c2c(N3CCN(c4ccccc4F)CC3)c(=O)c2=O)CC1 3.17%, Cc1oc(-c2cccs2)nc1CN1CC[C@@](O)(c2ccccc2)[C@H]2CCCC[C@@H]21 4.34%, COc1cc(C(=O)NCc2cn3ccccc3n2)cc(OC)c1OC 9.74%, N#Cc1cc2c(N)c(C(=O)Nc3ccccc3)sc2nc1N -0.33%, CC(=O)Nc1ccc(S(=O)(=O)N2CCN(CC(O)COc3ccc4ccccc4c3)CC2)cc1 (stereo not drawn) 8.01%, CC(C)CNS(=O)(=O)c1ccc(CCC(=O)Nc2ccc3c(c2)OCCO3)cc1 9.09%, Cc1cc(O)c(C=Nc2cccc(Cl)c2)c(=O)o1 13.6%, O=C(CSc1nc2ccccc2c(=O)n1-c1ccccc1)c1c[nH]c2ccccc12 1.41%, COc1ccccc1NC(=O)Cn1nc(Cc2cccnc2)c2ccccc2c1=O 4.36%, CC1(C)CC(=O)C(C=Nc2ccccc2)=C(O)C1 2.69%, CC(C)(C)NC(=O)C(c1ccncc1)N(Cc1cccs1)C(=O)c1csnn1 (stereo not drawn) -14%, COc1cccc(OC)c1C(=O)Nn1c(-c2cccc(C)c2)nc2ccccc2c1=O 6.13%, O=S(=O)(NC1CCCC1)c1ccc(S(=O)(=O)N2CCCN(Cc3ccccc3)C2)cc1 0.63%, COCCn1c(SCC(=O)Nc2cccc(OC)c2)nc2c(oc3ccccc32)c1=O -5.31%, FC(F)(F)c1cc(-c2cccs2)nc2ncnn12 14.3%, CCN(CC)S(=O)(=O)c1ccc(NC(=O)CC(NC(C)=O)c2ccccc2)cc1 (stereo not drawn) -1.24%, CC(=O)C(C)Oc1ccc2c3c(c(=O)oc2c1)CCCC3 (stereo not drawn) 1.79%, CCN(CC)CCCOC(=O)c1ccc(OC)cc1O 1.55%, CSc1nc2c(c(=O)n1-c1ccccc1)SCC2 9.44%, CCOc1cc(C)c(Cl)cc1S(=O)(=O)NCC1CCCO1 (stereo not drawn) 1.73%, Cc1cc(C)n(-c2ccc(Oc3ccccc3)c(S(=O)(=O)O)c2)n1 1.18%, Nc1ccc(Nc2nc(-c3cc4ccccc4oc3=O)cs2)cc1 6.86%, COc1cc(/C=C2/SC(=S)N(CC(=O)Nc3nc4ccccc4s3)C2=O)cc(OC)c1OC 6.28%, COc1ccc(C(=O)/C=C/Nc2cc(C)on2)cc1 8.8%, O=S(=O)(Cc1ccccc1)Nc1ccc(Br)cn1 1.35%, COc1ccc(-c2nnc(SCC(=O)Nc3ccccc3)n2C)cc1 0.31%, CCOC(=O)C1=C(O)/C(=C/c2cc(OC)c(OC)c(OC)c2)SC1=Nc1ccc(OC)cc1 0.13%, O=C(CSc1ccc2nnc(-c3ccncc3)n2n1)Nc1ccc2c(c1)OCO2 5.11%, CCN1C(=O)C2(C(C(=O)c3cc4ccccc4o3)=C(O)C(=O)N2CCCN2CCOCC2)c2ccccc21 (stereo not drawn) 2.91%, NC(=O)N/N=C/c1ccc(-c2ccc([N+](=O)[O-])cc2)o1 2.91%, CC(=O)NNC(=S)NCCc1ccccc1 6.55%, O=C(NNC(=O)c1ccccc1Br)c1ccccc1Cl 5.77%, NC(=O)c1ccc(-n2nnnc2SCC(=O)Nc2ccc(N3CCOCC3)c(Cl)c2)cc1 -2.55%, O=C(Nc1ccc2oc(-c3ccc(F)cc3)nc2c1)c1ccccc1F -4.88%, Cc1cc([N+](=O)[O-])ccc1NC(=S)NC(=O)C(c1ccccc1)c1ccccc1 9.66%, CC(=O)c1cccc(NC(=O)c2cc(-n3cnnc3)ccc2Cl)c1 6.6%, CCCN(CCC)C1CC(=O)N(Cc2ccccc2)C1=O (stereo not drawn) 4.78%, O=C(N/N=C(\Cc1ncc[nH]1)c1ccccc1)c1ccccc1 19.5%, COc1cc(NC(=S)NC(=O)C(C)C)ccc1NC(=O)c1cc2ccccc2o1 10.7%, O=C(CSc1nnc(-c2ccncc2)n1C1CCCCC1)Nc1ccccc1 0.45%, O=C(CSc1nnc(-c2cccs2)o1)OCc1ccccc1 5.09%, COc1cc(OC)cc(C(=O)NC(=S)NCc2ccco2)c1 5.49%, COc1cccc(/C=N\NC(=O)Cn2nnc3ccccc32)c1O 1.18%, CSCC[C@@H](C(=O)NCc1cccs1)N1Cc2ccccc2C1=O 6.93%, O=C(Cn1nnc2ccccc2c1=O)N[C@@H](Cc1ccccc1)C(=O)O 2.79%, Cc1cc(N2CCN(c3ccccn3)CC2)n2c(nc3ccccc32)c1C#N -0.82%, CCN1C(=S)SC(=O)C1=C1C=C(C)N(Cc2ccco2)C(C)=C1 12.6%, CSc1ncc(Cl)c(C(=O)Nc2nnc(SC)s2)n1 12.7%, Cc1ccc(-c2nc3cc(N)ccc3o2)cc1 6.2%, O=C1c2ccccc2NC2(CCCC2)N1NS(=O)(=O)c1ccccc1 7.28%, CSc1nnc(-c2cc[n+](C)cc2)n1CCO -2.01%, Cc1ccc(OCc2ccc(C(=O)Nc3nc4ccccc4n3Cc3ccccc3)o2)c([N+](=O)[O-])c1 4.13%, O=C(O)CCN1C(=O)/C(=C/c2ccc(-c3nc4ccccc4s3)o2)SC1=S -3.38%
